Screening results from PubChem.
Compounds with a hit are over-represented: about 3.5% of the library has one in this group of screens.
Pf apPOL block: Pf-apPOL DNA polymerase inhibition | hit rate 0.25% among 210,000 | inhibition, % at 10 µM | Recombinant Pf-apPOL, molecular beacon fluorescence, 1.5 h
mHTT-CaM PPI inh: disrupts binding of mutant huntingtin to calmodulin; hit rate 3.6% among 190,000; AlphaScreen His-mHTT/GST-CaM binding, luminescence; inhibition, % at 15 µM; AID 1671202; P42858;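 note: 0% = both proteins with DMSO and 100% = one protein alone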
* = called active by the depositor; nt = not tested or not shown. Cut-off read from the data, not from the text of the source: active = inhibition above about 50%; inactive = the rest.

SMILES	Pf apPOL block	mHTT-CaM PPI inh
O=C1CC(c2ccccc2F)c2c(n[nH]c2-c2ccccc2)N1 (configuration not stated)	4	7
CCN(Cc1cc(-c2ccc(C)cc2C)on1)C(=O)c1ccc(C)cc1	1	-22
O=C(O)c1cccc2c1NC(c1ccccc1Br)C1CC=CC21 (configuration not stated)	5	48
O=C(NCCc1ccc(F)cc1)c1ccc([N+](=O)[O-])cc1Cl	-2	0
Cc1ccc2nc(C(=O)NCCN3CCN(C)CC3)cn2c1	0	0
Cc1cc(C)c(S(=O)(=O)Nc2ccc(S(=O)(=O)N3CCCC3)cc2)c(C)c1	-5	8
COc1ccc(-n2nc3c(c2NC(=O)c2ccccc2F)CS(=O)C3)cc1 (configuration not stated)	0	5
Cc1ccccc1-c1nc2s/c(=C\c3cccc([N+](=O)[O-])c3)c(=O)n2n1	5	1
Cc1nn(-c2ccccc2)c2sc(C(=O)NCC(=O)c3ccccc3)cc12	19	12
O=S(=O)(c1ccc2c(c1)CCC2)N1CCC(CN2CCCCCC2)CC1	1	-1
O=C(NCCN1CCCCC1)c1cc2cn(C3CC3)cc2s1	0	29
CSc1ccc(/C=C2N=C(/C=C/c3cccc([N+](=O)[O-])c3)OC\2=O)cc1	-79	3
Cc1cc(F)ccc1N1C=C(C#N)S(=O)(=O)c2ccc(F)cc21	1	-7
N#C/C(=C\c1cccc(Br)c1)c1nc2ccccc2[nH]1	-2	3
COc1ccc(C(=O)Nc2c(-c3ccccc3)c(C(F)(F)F)nn2C)cc1	2	nt
CCc1ccc(CNC(=O)C2CCN(c3cc(=O)n(C)c(=O)n3CC)CC2)cc1	-4	41
Fc1ccc(-c2nnn(Cc3ccc(Cl)c(Cl)c3)n2)cc1	1	-26
c1coc(C2Oc3ccccc3C3CC(c4cccs4)=NN32)c1 (configuration not stated)	-9	92*
COc1cc(C(CCN2CCCC2)c2c(OC)cc(OC)c3c2OC(=O)CC3c2ccc(N(C)C)cc2)cc(OC)c1OC (configuration not stated)	-4	75*
CC1C(=NO)C(C)C(c2ccc(N(C)C)cc2)NC1c1ccc(N(C)C)cc1 (configuration not stated)	-11	76*
COc1ccc(NC(=O)C2CCCN(C(=O)c3cccc(Cl)c3)C2)c(OC)c1 (configuration not stated)	-2	34
COCCn1cc2c3c(cccc31)CN(C(=O)NCCC(C)C)CC2	5	11
CC(=O)N1CCC2(CC1)N=C(c1ccc(F)cc1)CC(c1cc(Cl)ccc1O)N2 (configuration not stated)	-4	3
COc1ccc(C2CC(=O)Oc3c(C(CCN4CCCC(C)C4)c4cc(OC)c(OC)c(OC)c4)c(OC)cc(OC)c32)cc1 (configuration not stated)	-6	61*
O=C(O)c1cc(N2C(=O)/C(=C/c3ccc([N+](=O)[O-])cc3)C=C2c2ccccc2)ccc1O	-4	88*
SMILES	Pf apPOL block	mHTT-CaM PPI inh
Cc1ccc2[nH]c3c(c2c1)CC(NC(=O)CC(C)C)CC3 (configuration not stated)	0	93*
O=C(NCc1ccco1)c1cc(-c2ccc(Br)s2)nc2ccccc12	-4	35
CS(=O)(=O)N1Cc2ccccc2CC1C(=O)Nc1cccc2c1CCCC2 (configuration not stated)	-1	10
CC(C)C1c2cccn2CCN1C(=O)NCc1ccccc1 (configuration not stated)	-6	-4
O=C(NCc1ccc(F)cc1)c1ccc(NC(=O)N2CC3CCCN3c3ccccc32)cc1 (configuration not stated)	-1	54*
O=C(c1cccnc1SCc1ccccc1Cl)N1CCC2(CC1)OCCO2	-70	2
COc1cc(OC)cc(C(=O)N2CCC3(C2)C(=O)Nc2ccccc23)c1 (configuration not stated)	-1	16
Cc1cc(C(=O)NCC(O)c2cccc3ccccc23)no1 (configuration not stated)	-5	-8
Cc1ccc2[nH]c3c(cc(NCCCO)c4c(=O)c5ccccc5c(=O)c43)oc2c1	-6	60*
COc1ccccc1C1CC(c2ccc(Br)cc2)=NN1C(=O)CCC(=O)O (configuration not stated)	-1	10
CCSC1=NC(=O)/C(=C2\C=Cc3ccccc3N2CC)S1	-17	49
CCOC1=NN(c2ccc([N+](=O)[O-])cc2)C(=O)/C1=C/c1ccccc1Cl	-6	79*
Cc1ccc(CNc2ccc(-c3nc(-c4ccc(F)cc4)no3)cn2)cc1	-3	-11
COc1ccc(N=Cc2cc([N+](=O)[O-])ccc2O)cc1	-3	11
Cc1cccc(-c2noc(C3CCCN3C(=O)Nc3ccc(F)cc3)n2)c1 (configuration not stated)	0	20
CC(=O)C1=C(C)NC(SCC(=O)c2ccc(Cl)cc2)=C(C#N)C1c1sccc1C (configuration not stated)	4	-44
CC(C)(C)c1ccc(C(=O)N2CCC(=O)N([C@H](COCc3ccc(Cl)cc3)Cc3ccccc3)CC2)cc1	-1	48
COc1ccc(NC(=O)c2cncc(-c3ccc(C)cc3)c2)cc1Cl	-1	-2
O=C(Nc1ccccc1Br)N1CCn2cccc2C1Cc1ccccc1 (configuration not stated)	1	52*
Cc1ccc(CNS(=O)(=O)c2ccc3[nH]c4c(c3c2)CCCCC4)cc1	-10	10
CC12CCC3c4ccc(O)cc4CCC3C1CC(=Cc1ccccc1)C2O (configuration not stated)	-11	97*
CCN(CC)S(=O)(=O)c1ccc(C(=O)Nc2nnc(-c3cccs3)o2)cc1	0	27
CC1CCCCN1CC(O)COc1ccc(C23CC4CC(CC(C4)C2)C3)cc1 (configuration not stated)	0	100*
COc1ccc(-c2ccc[nH]2)cc1	-31	62*
COC(=O)C1CN(CCc2ccccc2)CCS(=O)(=O)N1Cc1ccc(OC)cc1 (configuration not stated)	-2	7
SMILES	Pf apPOL block	mHTT-CaM PPI inh
Cc1ccc(-c2nc3ncccc3o2)cc1NC(=O)COc1ccc(Cl)cc1	91*	1
O=C1c2ccccc2-c2onc3c(Br)cc(Br)c1c23	-1	10
NNc1nc(-c2ccccc2)c2cc(Br)ccc2n1	-10	76*
Cc1ccc2ncn(C3CCN(C(=O)COc4ccccc4)CC3)c2c1	-5	-6
COc1cccc(OCc2cc(C3Nc4ccccc4C(=O)N3Cc3ccco3)ccc2OC)c1 (configuration not stated)	-8	28
Cc1sc(NC(=O)c2ccco2)c(C(c2cccnc2)N2CCN(c3ccccn3)CC2)c1C (configuration not stated)	-6	100*
N#Cc1ccccc1N=Cc1cc2c(cc1[N+](=O)[O-])OCO2	-2	19
Cc1ccc(C2=NN(C(=O)CN3CCOCC3)C(c3ccccc3C)C2)cc1C (configuration not stated)	-1	51*
CC(C)S(=O)(=O)c1cccc(-c2nnc(NC(=O)c3ccc4c(c3)CCCC4)o2)c1	-18	51*
CN1c2cc(C(=O)N3CCN(c4ccccc4Cl)CC3)ccc2C(=O)N2CCCCC21 (configuration not stated)	3	2
COc1ccc(OC)c(/C=c2\sc3nc(-c4ccc(Br)cc4)nn3c2=O)c1	7	-2
COC(=O)c1cnc2nc(C)ccc2c1Nc1ccc(Cl)cc1F	-3	38
Cc1ccccc1NC(=O)N1CCC(N2CCN(Cc3ccccc3)C2=O)CC1	-3	0
O=C(NC(NCc1ccccc1)C(Cl)(Cl)Cl)c1cccc([N+](=O)[O-])c1 (configuration not stated)	0	20
O=C1NC(=O)/C(=C/c2cc(Cl)cc(Cl)c2O)S1	-12	86*
CN(C)C(=O)NC(c1ccccc1)c1cc([N+](=O)[O-])c2cccnc2c1O (configuration not stated)	-10	100*
